In the library only some 11% were active in any assay of this set; here they are far more common.
PNC inhibitor = High Content Assay for Compounds that inhibit the Assembly of the Perinucleolar Compartment | PC3M PTB-GFP, PNC prevalence imaging, 16 h; active compounds read low | 3.1% of 140,000 active | AID 2417, 2010 | activity change (PNC), negative = inhibition, % at 10 µM;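 active = readout at or below -70, meaning at least 70% loss of cells showing the perinucleolar compartment, a nuclear body marking cancer cells; inconclusive = readout between -30 and a set limit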;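 note: plate controls were DMSO wells for no effect and camptothecin positive control wells for full effect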
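Read-out is percentage of cells bearing a perinucleolar compartment, from automated 20x imaging of fixed, Hoechst-stained PC3M PTB-GFP cells. Cells were seeded 4 h, then exposed 16 h to compound (23 nl of library stock) in duplicate plates.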
ALDH1A1 block = qHTS Assay for Inhibitors of Aldehyde Dehydrogenase 1 (ALDH1A1); Aldehyde dehydrogenase 1A1 (Homo sapiens), P00352; Purified ALDH1A1, NADH fluorescence, propionaldehyde substrate; Potency, µM (titrated, usually from 75.3 µM), for inactives: at the highest dose activity, negative = inhibition, actives largely listed as inhibitors; 7.3% of 220,000 active; AID 1030, 2008;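 note: potency is the fitted concentration of half-maximal effect; plate controls were no enzyme wells and a reference inhibitor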
HPGD block = qHTS Assay for Inhibitors of HPGD (15-Hydroxyprostaglandin Dehydrogenase); AID 894, 2007; 15-hydroxyprostaglandin dehydrogenase [NAD(+)] (Homo sapiens), P15428; Potency, µM, for the others: at the top dose activity change, negative = inhibition, usual class: inhibitors; purified HPGD, NADH fluorescence kinetic, PGE2 substrate; 4.3% of 150,000 active; note: potency is the fitted concentration of half-maximal effect
Target sequence (P15428 whole entry, looked up): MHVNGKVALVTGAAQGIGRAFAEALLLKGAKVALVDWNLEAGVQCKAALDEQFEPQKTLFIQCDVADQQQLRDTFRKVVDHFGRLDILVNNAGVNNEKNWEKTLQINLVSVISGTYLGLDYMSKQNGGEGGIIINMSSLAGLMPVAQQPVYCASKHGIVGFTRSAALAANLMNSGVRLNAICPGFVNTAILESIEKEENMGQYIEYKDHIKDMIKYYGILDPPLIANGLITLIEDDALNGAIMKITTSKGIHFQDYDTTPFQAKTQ
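NADH formation kinetics: reaction with 30 uM PGE2 and 1 mM NAD+ (final), 20 nM enzyme, Tris-HCl pH 8 with Tween 20, after 15 min compound preincubation at room temperature. Fluorescence change, last versus first of five reads.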
IMPase cell inh = qHTS Assay for Identifying the Cell-Membrane Permeable IMPase Inhibitors. Inositol monophosphatase 1 (Rattus norvegicus), P97697. CHO-M1 cells, IP1 accumulation, HTRF TR-FRET ratio. inhibition (IP1 accumulation), % at 46.1 µM. 120,000 tested, under 10 active. AID 901, 2007; active = well fitted curve in the direction sought with a large enough effect in the signal ratio, not every such curve was filed as active; inconclusive = small, poorly fitted or top-dose-only effect, or a change in a side signal; inactive = no such curve, though single readings can be large or run the other way; the % refers to the signal ratio;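 note: cells stimulated with carbachol in lithium chloride buffer; plate controls were DMSO basal wells for no effect and reference inhibitor wells for full effect; higher means more IMPase inhibition seen as more IP1 and lower FRET ratio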
Target sequence (P97697 whole entry, looked up): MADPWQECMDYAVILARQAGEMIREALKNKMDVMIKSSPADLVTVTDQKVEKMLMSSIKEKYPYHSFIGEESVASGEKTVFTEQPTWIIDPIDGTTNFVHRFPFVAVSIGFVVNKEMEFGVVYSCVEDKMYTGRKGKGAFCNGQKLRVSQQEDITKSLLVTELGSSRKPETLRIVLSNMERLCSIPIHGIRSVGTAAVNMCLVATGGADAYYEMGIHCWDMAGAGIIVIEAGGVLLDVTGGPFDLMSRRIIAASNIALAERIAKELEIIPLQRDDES
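In this qHTS, compounds (final up to 46 uM) act on CHO-M1 cells that are then activated through the M1 receptor with carbachol, in pH 7.4 buffer containing 50 mM LiCl, for 30 min. IP1 accumulation is quantified by the IP-One immunoassay.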
NPSR antag = qHTS Assay for Antagonists of the Neuropeptide S Receptor: cAMP Signal Transduction; AID 1461, 2008; Q6W5P4; Potency, µM (highest dose often 38.3 µM), without a hit: at the highest dose activity change, negative = inhibition, hits mostly inhibitors; CHO-NPSR cells, cAMP TR-FRET, antagonist mode; 1% of 220,000 active; active = well fitted curve in the direction sought with a large enough effect; inconclusive = small, poorly fitted or top-dose-only effect, or another doubt; inactive = no such curve, though single readings can be large; an effect the other way counts as inactive or inconclusive; note: potency is the fitted concentration of half-maximal effect; nearly all actives have a fitted effect of over 50% in size
IMPase Li cell = qHTS Assay for Identifying the Cell-Membrane Permeable IMPase Inhibitors: Potentiation with Lithium; CHO-M1 cells, IP1 TR-FRET (IP-One), carbachol + lithium; Potency, µM (doses to about 59.4 µM), without a hit: at the top dose activity, negative = IMPase inhibition, actives largely listed as inhibitors; 0.35% of 210,000 active; active = well fitted curve in the direction sought with a large enough effect; inconclusive = small, poorly fitted or top-dose-only effect, or another doubt; inactive = no such curve, though single readings can be large; an effect the other way counts as inactive or inconclusive;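 note: IP1 builds up when IMPase is blocked and the TR-FRET signal falls; potency is the fitted concentration of half-maximal effect; plate controls were basal vehicle for no effect and high inhibitor control for full effect; nearly all actives have a fitted effect of over 50% in size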
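CHO cells stably expressing M1 receptor (2000/well, cultured 16–30 h) treated 30 min at 37C with compound plus low lithium. Cytosolic IP1 by TR-FRET (665/620 ratio and 620 channel) after 10 min lysis; AC50 by Hill fit.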
Active calls of the source: *; ? = inconclusive; nt = not tested or not shown; [ ] = remark or other dose. Unless noted, calls come from the whole dose curve; as a rule, active = well fitted inhibition curve with a large enough effect (not every such curve was filed as active); inconclusive = small, poorly fitted or top-dose-only effect, or another doubt; inactive = no such curve, though single readings can be large or run the other way. Unless noted, % is set by controls: 0 for no effect and ±100 for the full control effect.

SMILES | PNC inhibitor | ALDH1A1 block | HPGD block | IMPase cell inh | NPSR antag | IMPase Li cell
COc1ccccc1NC(=O)Nc1ccc(F)c(F)c1 | nt | ? | nt | nt | -14.9% | -2.7%
CCc1c(C)sc(NC(=S)Nc2nc(C)cc(C)n2)c1C(=O)OC | nt | ? | nt | nt | -43.3% | 13.9%
CC(CSc1nc2ccccc2s1)Cn1c(N2CCCC2)nc2c1c(=O)[nH]c(=O)n2C (centres undefined) | -9.7 | 7.6% | 22.4µM* | 13.3 | -25.9%[46.1 µM] | 10.4%
O=c1[nH]c(CN2CCN(c3ccccc3Cl)CC2)nc2ccsc12 | 9.8 | -5.3% | -4.0% | 0.2 | -8.4%[46.1 µM] | 5.3%[38.3 µM]
Nc1ccc(S(=O)(=O)c2ccc(N)cc2)cc1 | 4.7 | -2.3% | -13.3% | -2.6[20.6 µM] | 10.6% | 8.1%
CCCC(=O)N1CCCC(c2nc(-c3cccs3)no2)C1 (centres undefined) | -24.5 | -4.6% | 6.3% | 2.1 | 1.3%[46.1 µM] | -0.3%[38.3 µM]
CCOC(=O)N1CCN(C(=O)CCCn2c(=S)[nH]c3ccc(Br)cc3c2=O)CC1 | 8.8 | -4.5% | -12.4% | 13.0 | -14.4%[46.1 µM] | 22.7%[38.3 µM]
COc1cc(OC)cc(C(=O)NC2CCN(Cc3nnnn3Cc3cccs3)CC2)c1 | -22.8 | 12.6µM* | 0.4% | -3.2 | -19.9%[46.1 µM] | -4.0%[38.3 µM]
COC(=O)c1sccc1N/C=C(\C#N)S(=O)(=O)C(C)(C)C | nt | ? | nt | nt | 46.8% | nt
Cc1ccccc1Nc1oc(-c2ccccc2)nc1-c1ccccc1F | nt | 1.8% | -18.1% | nt | nt | 12.4%
CCc1nc(C)cn1S(=O)(=O)c1cc(C)c(OC)c(C)c1C | -1.3 | 25.1µM* | -8.9% | 13.1 | -10.1%[46.1 µM] | -5.8%[38.3 µM]
O=C1c2sc3nc4ccccc4n3c2C(=O)N1c1ccccc1Cl | 20.0 | 15.8µM* | 14.1µM* | -9.9 | 10µM* | 22.4%[38.3 µM]
Fc1ccc(C2CCCN2Cc2nc(-c3cnccn3)no2)cc1 (centres undefined) | nt | 28.2µM* | nt | nt | 20.2% | -0.4%
O=[N+]([O-])c1ccc(C2NS(=O)(=O)N=C3CCCCCN32)cc1 (centres undefined) | nt | 28.2µM* | nt | nt | -35.9% | nt
CCC(=O)Nc1nc(=S)ss1 | ? | 2µM* | 10µM* | 8.0 | -9.1%[46.1 µM] | 32.3%[38.3 µM]
CC(/C=N/NC(=O)Cc1cccs1)=C\c1ccco1 | 90.3 | ? | -9.1% | 10.5 | -22.1%[46.1 µM] | 5.9%[38.3 µM]
COc1ccccc1C(c1nnnn1C(C)(C)C)N1CCN(C(=O)c2ccco2)CC1 (centres undefined) | -11.7 | 25.1µM* | 1.6% | 2.5 | -30.2%[46.1 µM] | -7.5%[38.3 µM]
c1ccc2sc(Sc3ncnc4sccc34)nc2c1 | ? | -5.4% | ? | nt | -0.5% | -2.2%
COc1cccc(NC(=O)CSc2nnc(CNC(=O)c3ccccc3)n2C)c1 | -13.8 | 0.9% | 2.0% | 12.3 | -7.6%[46.1 µM] | 3.2%[38.3 µM]
Cc1ccc(S(=O)(=O)N2CCN(Cc3ccc4c(c3)OCO4)CC2)cc1 | nt | nt | nt | -3.4 | nt | nt
N#CCCn1cc(/C=N/O)c(-c2ccc(F)cc2)n1 | 8.6 | 18.7% | -3.5% | 1.0 | -4.9%[46.1 µM] | -17.2%[38.3 µM]
COc1ccc(NC(=O)CSc2c3c(nc4ccccc24)CCCC3)c(OC)c1 | -113.0* | -5.2% | -6.8% | nt | -19.2% | 4.5%
CC(C)CCNC(=O)CCS(=O)(=O)c1cccc2nonc12 | -22.9 | 10µM* | -7.0% | 1.9 | 10.8%[46.1 µM] | 34.0%[38.3 µM]
Cc1c(C(=O)O)oc2ccc(S(=O)(=O)N3CCC(C)CC3)cc12 | 3.6 | 0.7% | 11.2µM* | 3.9 | 2.7%[46.1 µM] | 19.9%[38.3 µM]
CSc1cccc(NC(=S)N(CCCN2CCCC2)Cc2cccn2Cc2ccc(Cl)cc2)c1 | nt | ? | nt | nt | 5.01µM* | 20.5%

High-throughput results: PubChem BioAssay, National Center for Advancing Translational Sciences (NCATS)
